HT1080NT lethal: qHTS for induction of synthetic lethality in tumor cells producing 2HG: qHTS for the HT-1080-NT fibrosarcoma cell line. hit rate 1.6% among 360,000. HT-1080-NT fibrosarcoma viability, CellTiter-Glo ATP luminescence, 48 h. Potency, µM (doses to about 46.1 µM), for inactives: at the highest dose activity, negative = less viability, usual class: cytotoxic;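 note: NT is the 2HG producing partner of a matched IDH1 knockdown line; 0% = DMSO-treated cells and -100% = media-only wells without cells; nearly all actives have a fitted effect of over 55% in size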
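Compounds were tested in concentration-response format on HT-1080-NT cells for 48 hours at 37 degrees C. Cell viability came from CellTiter-Glo luminescence; curves were classified by r2, response magnitude and activity.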
HepG2 tox: qHTS for Inhibitors of TGF-b: Cytotox Counterscreen | hit rate 0.76% among 410,000 | Potency, µM (top dose mostly 46.1 µM), inactives show at the top dose activity change, negative = cytotoxicity, hits mostly cytotoxic | AID 588856, 2011 | HepG2 CAGA-GFP viability, ATP luminescence, 18 h
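CellTiter-Glo luminescence gave cytotoxicity after 18 hours at 37 degrees C. The cells were HepG2 CAGA-GFP in 1% FBS DMEM, stimulated with 500 pg/mL TGF-beta after compound addition. %Activity was normalised to no-cell wells (complete cell-killing) and DMSO (no toxicity), and curves were fitted and classified.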
TDP1 cell CPT: qHTS for Inhibitors of human tyrosyl-DNA phosphodiesterase 1 (TDP1): qHTS in cells in presence of CPT. chicken DT40 Tdp1-/-;hTDP1 cells + 20 nM CPT, ATP luminescence, 48 h. Potency, µM (titrated, usually from 46.2 µM), without a hit: at the top dose activity change, negative = growth inhibition, usual class: inhibitors. hit rate 12% among 420,000; note: % is set by controls: 0 for no effect and ±100 for the full control effect; nearly all actives have a fitted effect of over 55% in size
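Chicken DT40 Tdp1-/- cells stably complemented with human TDP1 were seeded at 400 cells/well in medium containing 20 nM camptothecin, exposed to pin-transferred compounds, and grown at 37 °C for at least 48 hr. Viability was read as ATP luminescence.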
DT40 TDP1 no CPT: qHTS for Inhibitors of human tyrosyl-DNA phosphodiesterase 1 (TDP1): qHTS in cells in absence of CPT. DT40 Tdp1-/- hTDP1 cells, no CPT, ATP luminescence, 48 h. Potency, µM (titrated, usually from 46.2 µM), without a hit: at the highest dose activity change, negative = growth inhibition, usual class: inhibitors. hit rate 15% among 420,000; note: % is set by controls: 0 for no effect and ±100 for the full control effect; nearly all actives have a fitted effect of over 55% in size
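Camptothecin absent (DMSO only). Human TDP1-complemented DT40 knockout cells, 400 cells/well, 37 °C for minimum 48 hr; ATP measured via CellTiter-Glo, 30 min dark incubation, luminescence.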
TGFb SMAD3 inh: qHTS for Inhibitors of TGF-b; HepG2 CAGA-GFP TGF-b/SMAD3 reporter, GFP fluorescence, 18 h; TGF-beta stimulated, 500 pg/mL final; AID 588855, 2011; hit rate 1.2% among 410,000; Potency, µM (series often up to 46.1 µM), for inactives: at the top dose activity, negative = inhibition, usual class: inhibitors; note: % is set by controls: 0 for no effect and ±100 for the full control effect; nearly all actives have a fitted effect of over 65% in size
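First, reporter cells (HEPG2 CAGA-GFP) rested 2 h at 37 degrees C. Next, compounds were pinned in and TGF-beta added to 500 pg/mL final. After 18 h, GFP was imaged per cell and summed per well.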
HT1080 IDH1KD tx: qHTS for induction of synthetic lethality in tumor cells producing 2HG: qHTS for the HT-1080-IDH1KD cell line; HT-1080 IDH1 knockdown viability, ATP luminescence, 48 h; Potency, µM (series often up to 46.1 µM), inactives show at the top dose activity, negative = toxicity, hits mostly cytotoxic; hit rate 2% among 360,000; AID 686971, 2013;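 note: 0% = DMSO wells and -100% = cell-free medium wells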
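Luminescent ATP read-out (CellTiter-Glo, 10 min at room temperature) after 48 h compound exposure at 37 °C gave viability of IDH1-knockdown HT-1080 cells. Activity was normalised to DMSO and cell-free wells, then fitted as concentration-response curves.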
Active calls of the source: *; ? = inconclusive; . = not tested or not shown. This is a sample that favours compounds with a hit; in the whole collection about 17% have one here. Calls come from the whole dose curve; as a rule, active = well fitted curve in the direction sought with a large enough effect; inconclusive = small, poorly fitted or top-dose-only effect, or another doubt; inactive = no such curve, though single readings can be large; an effect the other way counts as inactive or inconclusive. Potency is the fitted concentration of half-maximal effect.

SMILES	HT1080NT lethal	HepG2 tox	TDP1 cell CPT	DT40 TDP1 no CPT	TGFb SMAD3 inh	HT1080 IDH1KD tx
CC(C)(C)c1ccc(-c2nnc(SCC(=O)NC3CC3)o2)cc1	0%	-15%	?	?	3%	-3%
CC(C)Oc1ccc(CC(=O)NNC(=S)Nc2ccccc2)cc1	-1%	-6%	?	?	-10%	-2%
CC(C(=O)NCC1CCCCC1)N(C)Cc1ccc(Cl)cc1 (stereo not drawn)	-17%	-10%	?	18µM*	-9%	-16%
Cc1cccc(N2C(=O)CSC23CCCCC3)c1	2%	-2%	?	?	-2%	2%
COc1ccc(CN2C(=O)CSCC2(C)C(=O)Nc2c(C)cccc2C)cc1OC (stereo not drawn)	20%	.	-117%	-11%	.	11%
CCSc1nnc(NC(=O)Cc2cc(OC)c(OC)c(OC)c2)s1	1%	-13%	1%	13%	3%	-4%
COc1ccc(-c2nc(CS(=O)CC(=O)NC3CCCC3)c(C)o2)cc1 (stereo not drawn)	-7%	-9%	?	-8%	0%	6%
CCc1ccccc1N(CC(=O)NCc1ccco1)C(=O)c1snc(C(N)=O)c1N	-1%	-14%	?	18µM*	7%	0%
Cc1cccc(NC(=O)CNC(=O)COc2cc(F)ccc2[N+](=O)[O-])c1C	4%	-6%	?	?	-3%	6%
O=C1C(=O)N(Cc2ccncc2)C(c2ccccc2F)/C1=C(\O)c1ccc2c(c1)OCCO2 (stereo not drawn)	5%	13%	-15%	17%	7%	8%
COc1cc(NC(=O)CN2C(=O)c3ccccc3S2(=O)=O)cc(OC)c1	2%	15%	2%	14%	14%	2%
c1cn(-c2cc(-c3ccc4c(c3)OCO4)ncn2)cn1	.	.	?	-9%	.	.
COc1cc2c(cc1OC)C(C)N(C(=O)c1ccc(Br)o1)CC2 (stereo not drawn)	-23%	-19%	?	16µM*	7%	-20%
O=C(COC(=O)Cc1c(F)cccc1Cl)NC1CCS(=O)(=O)C1 (stereo not drawn)	-1%	39%	-2%	5%	13%	-8%
CC(=O)N1CCOc2ccc(S(=O)(=O)NCCc3ccc(Cl)cc3)cc21	3%	-12%	-4%	17%	-25%	-10%
Cc1ccc(S(=O)(=O)N2c3ccccc3OC(C(=O)OC(C)(C)C)(C(=O)OC(C)(C)C)C2CC(=O)c2ccccc2)cc1 (stereo not drawn)	-4%	.	6.5µM*	5.8µM*	.	-11%
COc1cc(C(=O)Nc2ccc(C)cc2)c2ccccc2n1	?	-3%	0.82µM*	0.73µM*	-30%	0.52µM*
CCC(C)(C)NC(=O)C(c1ccc(C)o1)N(Cc1cccs1)C(=O)Cn1nnc2ccccc21 (stereo not drawn)	?	-42%	?	?	?	?
COc1ccc(CNC(=O)C2CCN(S(=O)(=O)c3cccc(C(F)(F)F)c3)CC2)cc1	2%	-43%	-24%	-7%	24%	-10%
O=C(COC(=O)c1cc(S(=O)(=O)N2CCCCC2)ccc1N1CCOCC1)c1ccc(F)cc1	0%	6%	6%	-21%	0%	2%
CCCCNC(=S)Nc1ccc([N+](=O)[O-])cc1	?	-48%	?	23µM*	11µM*	?
Cc1cc(-c2ccc(C)c(S(=O)(=O)Nc3cccc(C)n3)c2)on1	.	-32%	3%	?	0%	.
COc1ccccc1OCC(=O)/C=C1/N(C)c2ccccc2C1(C)C	-19%	-2%	16µM*	21µM*	-1%	-27%
O=[N+]([O-])c1ccc(N2CCCCC2)cc1NCCOc1ccccc1	19%	4%	29µM*	18µM*	-13%	19%
O=C1NC(=S)S/C1=C/c1ccc(N2CCOCC2)o1	-18%	-35%	?	?	-3%	-29%
SMILES	HT1080NT lethal	HepG2 tox	TDP1 cell CPT	DT40 TDP1 no CPT	TGFb SMAD3 inh	HT1080 IDH1KD tx
O=C1c2cccc3cccc(c23)C(=O)N1CCCc1n[nH]c(=S)n1-c1ccccc1	-3%	13%	-9%	?	-3%	-12%
O=C(NCCC1=CCCCC1)c1ccc2c(=O)n3nc(Nc4ccccc4)sc3nc2c1	.	5%	2.3µM*	3.7µM*	-2%	.
CC(NC(=O)C1CCC(C(C)(C)C)CC1)C(c1ccccc1)N1CCOCC1 (stereo not drawn)	0%	-27%	?	23µM*	-20%	-1%
CC1Cc2ccccc2N1S(=O)(=O)c1cccc(C(=O)NC2CC2)c1 (stereo not drawn)	?	3%	18µM*	13µM*	-7%	?
Cc1ccc(C)c(-c2nnc(NC(=O)Cc3ccccc3)o2)c1	0%	12%	?	?	?	0%
CCN(CC)S(=O)(=O)c1ccc2c(c1)N(CC(=O)NCCCN1CCN(c3cc(C)ccc3C)CC1)C(=O)CO2	.	16µM*	2.6µM*	4.6µM*	?	.
COc1ccccc1-c1cc(C(=O)NC2CCN(C)CC2)c2ccc(Cl)c(C)c2n1	-30%	-8%	12µM*	21µM*	0%	?
Cc1ccc(OCc2ccccc2Br)c([N+](=O)[O-])n1	27%	-5%	-1%	-18%	0%	14%
CCc1cccc(C)c1NC(=O)CN(C)Cc1ccccc1F	0%	-12%	15µM*	16µM*	-18%	-5%
Cc1ccc(S(=O)(=O)N2CCCCC2CCNC(=O)C(=O)NCc2ccccc2)cc1 (stereo not drawn)	7.3µM*	-3%	3.3µM*	2.9µM*	-20%	6.5µM*
COc1cc(/C=N/Nc2snc(SC)c2C#N)ccc1O	?	-11%	4µM*	3.2µM*	4%	3.2µM*
CC(C)CCCN1C(Nc2ccccc2)=NC[C@@H]1CC(C)C	-1%	-38%	?	18µM*	-20%	0%
CC1CCN(c2ccccc2NC(=S)NC(=O)c2ccco2)CC1	-16%	-9%	?	29µM*	?	-25%
CCCCCCCCCCCCCCC(O)C[N+](C)(CCO)CCO (stereo not drawn)	?	-104%	2.3µM*	3.7µM*	?	18µM*
COC(=O)/C=C/C(=O)N1CCN(c2ccccc2C)CC1	11%	-3%	?	16µM*	2%	9%
Cc1ccc(C)c(CSc2nc3c([nH]c4ccccc43)c(=O)n2C)c1	.	-13%	6.5µM*	3.3µM*	-26%	.

Assay outcomes (PubChem BioAssay)
